Experimental findings from PubChem BioAssay are described below.

Experiment [1] is described as follows: inhibitors of TNFa-induced NFkB p65 translocation, primary screen, imaging, HUVEC, MLSMR starter and 10KST1 sets (AID 438).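 Also: compound added about 3h40 before a 20 min TNFalpha stimulation.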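 As to inhibition: signal is the nuclear over cytoplasmic p65 intensity ratio per well.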 As to conditions: HUVEC TNFa-induced p65 nuclear translocation; cell count: measured here: nuclei count (cytotoxicity indicator), at 2.08 µM; inhibition: at 2 µM, stronger effect = higher value, 0% TNFa-plus-vehicle, 100% no-TNFa wells.
Experiment [2] in a line: reduction of polyQ htt aggregates in cells – imaging, exon1htt(103Q)mCFP cells, high-content imaging, primary screen (AID 483;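 active = visual image review flags a hit and inhibition of aggregation exceeds 20%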;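 also: compound exposure lasted 3 days before fixation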;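 as to nuclei count: percent of the per-plate median nuclei count of sample wells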). The settings on record: exon1htt(103Q)mCFP cell line, aggregate imaging, at 2 µM; inhibition of aggregation: stronger effect = higher value; nuclei count: measured here: cell count, toxicity.
The nature of experiment [3]: endothelial E-selectin expression blockers – imaging, HUVEC, immunofluorescence, MLSMR starter and 10KST1 sets, primary screen (AID 487;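 active = visually confirmed hit in the image check and inhibition above 20%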;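 as to inhibition: signal is fraction of cell area covered by stained E-selectin grains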;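 as to nuclei count: 100% = median nuclei count of all wells on the same plate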). As to conditions: HUVEC TNFalpha-induced E-selectin immunofluorescence imaging, at 2 µM; inhibition: stronger effect = higher value; nuclei count: measured here: cell number, toxicity.
The target of experiment [4] is Voltage-gated potassium channel subunit beta-2 (Rattus norvegicus) (UniProt P62483). In words: inhibitors of rat Kvbeta2 reductase activity – biochemical, NADPH fluorescence, primary screen (AID 622;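 active = fluorescence slope higher than the sample average by over 3 SD, cut at about -0.22 in these data, passing the limit was not always enough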;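 also: slope of raw intensity against log time taken from 70 to 1610 s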). As to conditions: recombinant KvBeta, 4-cyanobenzaldehyde reduction, at 10 µM, stronger effect = higher value.
Voltage-gated potassium channel subunit beta-2 (Rattus norvegicus), sequence (P62483 whole entry, looked up): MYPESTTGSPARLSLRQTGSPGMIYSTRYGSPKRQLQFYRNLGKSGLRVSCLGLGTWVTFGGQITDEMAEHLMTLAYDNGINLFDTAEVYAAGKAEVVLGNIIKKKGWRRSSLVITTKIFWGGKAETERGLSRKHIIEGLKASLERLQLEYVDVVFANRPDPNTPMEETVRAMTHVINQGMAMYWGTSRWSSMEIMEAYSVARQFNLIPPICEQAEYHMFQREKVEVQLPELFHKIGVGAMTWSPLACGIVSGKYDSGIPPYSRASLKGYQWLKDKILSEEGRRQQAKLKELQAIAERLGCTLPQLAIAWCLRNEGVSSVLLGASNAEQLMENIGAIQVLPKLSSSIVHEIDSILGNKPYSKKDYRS
The target is the same in experiment [5]. Kind of experiment: enhancers of rat Kvbeta2 NADPH turnover – biochemical, NADPH fluorescence, primary screen (AID 623;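 active = NADPH fluorescence slope more negative than the mean of all samples by about 3 SD, 99.7% confidence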;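 also: fluorescence intensity change per second fitted from 20 to 320 s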). The settings on record: Recombinant KvBeta, NADPH fluorescence decrease slope, 10 min; at 10 µM; stronger effect = lower value.
The target in experiment [6] is Alpha-2C adrenergic receptor (Homo sapiens) (UniProt P18825). In words: compounds altering alpha2C-coupled GIRK flux – cell-based, HEK293 alpha2C/GIRK1/2, thallium flux, primary screen (AID 624;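 active = fluorescence slope after compound addition differing from the mean of all screened samples at 99.7% confidence, in either direction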;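 also: slope of fluorescence ratio to pre-addition baseline per second over 15 to 24 s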). As to conditions: thallium flux BTC fluorescence, at 10 µM, actives lie on both sides.
Alpha-2C adrenergic receptor (Homo sapiens), sequence (P18825 whole entry, looked up): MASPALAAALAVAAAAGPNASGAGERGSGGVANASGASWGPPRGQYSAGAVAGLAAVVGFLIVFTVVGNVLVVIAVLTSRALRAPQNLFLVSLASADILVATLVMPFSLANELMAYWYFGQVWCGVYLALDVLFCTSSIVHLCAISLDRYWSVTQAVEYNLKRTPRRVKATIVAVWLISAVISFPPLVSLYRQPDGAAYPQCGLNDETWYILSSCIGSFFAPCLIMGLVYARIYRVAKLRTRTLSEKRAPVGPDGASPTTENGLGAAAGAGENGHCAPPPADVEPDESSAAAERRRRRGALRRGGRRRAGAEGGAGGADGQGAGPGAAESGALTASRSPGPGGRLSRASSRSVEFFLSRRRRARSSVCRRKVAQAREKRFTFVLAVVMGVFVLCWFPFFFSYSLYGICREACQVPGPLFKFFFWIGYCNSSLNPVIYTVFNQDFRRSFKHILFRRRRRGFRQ
The nature of experiment [7]: blockers of RIG-like receptor reporter activation – cell-based, Sendai virus stimulus, luciferase, 10K MLSCN set, TLR/RLR signaling modifier project, primary screen (AID 602276;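 active = inhibition at or above 50% at 10 µM; inactive = inhibition below 50%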;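 also: firefly luciferase from ISG56 promoter only with Renilla not read in this screen; 0% = Sendai virus plus DMSO and 100% = medium plus DMSO without virus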). As to conditions: HEK293 RL24 IRF3 luciferase reporter, at 10 µM, stronger effect = higher value. For orientation: Reporter assays use an easily measured gene product as a stand-in for the process of interest.

Experiment [8] is described as follows: TLR3 IRF3 reporter activation blockers – cell-based, poly I:C stimulus, luciferase, 10K MLSCN set, primary screen (AID 602277;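 active = inhibition of the reporter signal at or above 50%; inactive = inhibition below 50%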). As to conditions: HEK293-TLR3 RL24 IRF3 luciferase reporter, at 10 µM, stronger effect = higher value.

Calls of active or inactive are those of the source.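 The calls were made as follows, unless noted: active = inhibition above 20% together with a positive visual image hit; inconclusive = visual image hit but inhibition not above 20%; inactive = no visual image hit.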

Turning to `COc1ccc2[nH]c(C)c(CCN3C(=O)OC(C)(C)C3(C)O)c2c1` (centres undefined), the cell count in experiment [1] turned out to be 754. Besides, the inhibition in experiment [1] is -4% (inactive); in experiment [3] it was -2.5% (inactive); in experiment [7], 6.33% (inactive); in experiment [8], 23.6% (inactive). In addition, the inhibition of aggregation in experiment [2] was -15.3% (inactive). For the same compound, the nuclei count was 97.3% in experiment [2] and 111% in experiment [3]. Also, in experiment [4], the fluorescence slope was -0.561 (inactive). Further, the NADPH fluorescence slope in experiment [5] is -4.3e-05 (inactive). For the same compound, the slope in experiment [6] was 0.00701 (inactive).
`O=C(c1ccccc1Oc1nnnn1-c1ccccc1)N1CCOCC1`: in experiment [1], the cell count was 315. In addition, the inhibition in experiment [1] was -0.9% (inactive); in experiment [3], -73.9% (inactive); in experiment [7], 9.07% (inactive); in experiment [8], 21.2% (inactive). The inhibition of aggregation in experiment [2] is -13.9% (inactive). Moreover, the nuclei count in experiment [2] amounted to 107%; in experiment [3] it was 113%. Moreover, the fluorescence slope in experiment [4] is -0.269 (inactive). Moreover, the NADPH fluorescence slope in experiment [5] was 2e-05 (inactive). Also, the slope in experiment [6] is 0.00699 (inactive).
As for `CCOC(=O)N1CCC(N2C(=O)c3ccc(C(=O)NCc4ccco4)cc3C2=O)CC1`, in experiment [1], the cell count worked out at 646. Further, the inhibition in experiment [1] is -6.1% (inactive); in experiment [3], -40.8% (inactive); in experiment [7], 7.39% (inactive); in experiment [8], 26.2% (inactive). Also, in experiment [2], the inhibition of aggregation is 0.7% (inactive). Besides, the nuclei count in experiment [2] came to 96.3%; in experiment [3] it was 126%. Besides, in experiment [4], the fluorescence slope was -0.59 (inactive). Also, the NADPH fluorescence slope in experiment [5] was -2.2e-06 (inactive). The slope in experiment [6] was 0.00518 (inactive).
As for `O=C(NCc1ccccn1)C(C(=O)c1ccc(F)cc1)n1ccccc1=O` (centres undefined), the cell count in experiment [1] was determined as 531. Besides, the inhibition in experiment [1] is -1.5% (inactive); in experiment [3], -117% (inactive); in experiment [7] it was -10.6% (inactive); in experiment [8], 3.51% (inactive). For the same compound, the inhibition of aggregation in experiment [2] was 3.1% (inactive). Also, the nuclei count in experiment [2] is 70.7%; in experiment [3] it was 219%. The fluorescence slope in experiment [4] is -0.472 (inactive). Besides, the NADPH fluorescence slope in experiment [5] was -3.8e-05 (inactive). Further, the slope in experiment [6] was 0.0066 (inactive).
`COc1ccc(S(=O)(=O)N2CCCC2C(=O)Nc2ccc(C)cc2)cc1` (centres undefined): the cell count in experiment [1] was 469. The inhibition in experiment [1] was 42.3% (active); in experiment [3], -11.9% (inactive); in experiment [7] it was 12.2% (inactive); in experiment [8] it was 7.96% (inactive). For the same compound, the inhibition of aggregation in experiment [2] is -25% (inactive). The nuclei count in experiment [2] amounted to 130%; in experiment [3] it was 73.3%. For the same compound, the fluorescence slope in experiment [4] was -0.498 (inactive). In addition, the NADPH fluorescence slope in experiment [5] is -5.1e-05 (inactive). Besides, in experiment [6], the slope was 0.00758 (inactive).
On to `COc1ccc(-c2nn3c(-c4cccc(C)c4)nnc3s2)cc1OC`, for which the cell count in experiment [1] came out at 525. The inhibition was 10.3% (inactive) in experiment [1], -9.3% (inactive) in experiment [3], -18.2% (inactive) in experiment [7] and -17.1% (inactive) in experiment [8]. In experiment [2], the inhibition of aggregation was -9.4% (inactive). Besides, the nuclei count in experiment [2] turned out to be 100%; in experiment [3], 114%. For the same compound, in experiment [4], the fluorescence slope is -0.419 (inactive). Also, the NADPH fluorescence slope in experiment [5] was 1.9e-05 (inactive). Also, the slope in experiment [6] was 0.00514 (inactive).
Take `CN(C)c1cccc2c(S(=O)(=O)Nc3ccccn3)cccc12`: in experiment [1], the cell count turned out to be 679. Further, the inhibition was 11.1% (inactive) in experiment [1], 22.1% (inactive) in experiment [3], 11.3% (inactive) in experiment [7] and 19.3% (inactive) in experiment [8]. Further, the inhibition of aggregation in experiment [2] was 11.7% (inactive). Besides, the nuclei count in experiment [2] was 101%; in experiment [3] it was 86.9%. Further, the fluorescence slope in experiment [4] was -0.318 (inactive). In addition, in experiment [5], the NADPH fluorescence slope is -1.7e-05 (inactive). The slope in experiment [6] is 0.00542 (inactive).
As to `O=C(c1cc2ccccc2oc1=O)N1CCN(c2ccc(N3CCOCC3)nn2)CC1`, in experiment [1], the cell count came to 490. The inhibition is -6.9% (inactive) in experiment [1], -13.6% (inactive) in experiment [3], -9.88% (inactive) in experiment [7] and 18.4% (inactive) in experiment [8]. Further, the inhibition of aggregation in experiment [2] is 0.1% (inactive). The figures for the nuclei count in experiment [2] and in experiment [3] were 104% and 110%, respectively. Moreover, the fluorescence slope in experiment [4] was -0.603 (inactive). Also, in experiment [5], the NADPH fluorescence slope was -1.8e-05 (inactive). Besides, in experiment [6], the slope was 0.00513 (inactive).
For `CCC(C)(C(=O)NC1CCCC1)N(C(=O)c1cnccn1)c1c(C)n(C)n(-c2ccccc2)c1=O` (centres undefined), the cell count in experiment [1] came out at 568. Besides, the inhibition in experiment [1] is 3.8% (inactive); in experiment [3], 15.6% (inactive); in experiment [7] it was -1.44% (inactive); in experiment [8], 9.08% (inactive). In addition, in experiment [2], the inhibition of aggregation was 7% (inactive). The nuclei count in experiment [2] turned out to be 91.3%; in experiment [3], 89.6%. Besides, the fluorescence slope in experiment [4] was -0.471 (inactive). Also, in experiment [5], the NADPH fluorescence slope is -0.000132 (inactive). Also, in experiment [6], the slope was 0.00518 (inactive).
Consider `CCOc1nc(OCC)nc(N2CCC(C)CC2)n1`, for which the cell count in experiment [1] is 499. The inhibition was 9.1% (inactive) in experiment [1], -118% (inactive) in experiment [3], 16.6% (inactive) in experiment [7] and 20.5% (inactive) in experiment [8]. In experiment [2], the inhibition of aggregation was 5.9% (inactive). Also, the nuclei count was 106% in experiment [2] and 138% in experiment [3]. Besides, in experiment [4], the fluorescence slope was -0.242 (inactive). In addition, the NADPH fluorescence slope in experiment [5] was -3.2e-05 (inactive). For the same compound, in experiment [6], the slope was 0.005 (inactive).
As to `Cc1ccc(-n2nnnc2SCC(=O)c2cc(C)n(-c3cc(C)on3)c2C)cc1`, the cell count in experiment [1] is 844. In addition, the inhibition in experiment [1] was -12.4% (inactive); in experiment [3], -36.4% (inactive); in experiment [7], 12.6% (inactive); in experiment [8], 18.7% (inactive). In addition, the inhibition of aggregation in experiment [2] was -7.8% (inactive). Moreover, the nuclei count was 101% in experiment [2] and 106% in experiment [3]. The fluorescence slope in experiment [4] was -0.595 (inactive). Besides, the NADPH fluorescence slope in experiment [5] was 8.7e-07 (inactive). For the same compound, the slope in experiment [6] was 0.00585 (inactive).
On to `CCSc1cc(C2C(C(=O)OC)=C(C)NC3=C2C(=O)CCC3)c(C)o1` (centres undefined), for which the cell count in experiment [1] turned out to be 737. For the same compound, the inhibition in experiment [1] was -6.1% (inactive); in experiment [3] it was -52.7% (inactive); in experiment [7] it was 16.1% (inactive); in experiment [8], 22.6% (inactive). Further, the inhibition of aggregation in experiment [2] is 8.4% (inactive). The nuclei count in experiment [2] is 96.3%; in experiment [3], 129%. Further, in experiment [4], the fluorescence slope was -0.593 (inactive). Further, the NADPH fluorescence slope in experiment [5] was -2.7e-05 (inactive). Also, the slope in experiment [6] was 0.00339 (inactive).
Take `CCCCCCC(C)n1[nH]c(=O)c2c(C)cc(=O)[nH]c21` (centres undefined): the cell count in experiment [1] stood at 675. Besides, the inhibition in experiment [1] is 8.2% (inactive); in experiment [3] it was -6.2% (inactive); in experiment [7] it was 3.89% (inactive); in experiment [8] it was -2.25% (inactive). Also, the inhibition of aggregation in experiment [2] is -12.3% (inactive). Besides, the nuclei count in experiment [2] was determined as 105%; in experiment [3], 91.9%. The fluorescence slope in experiment [4] is -0.61 (inactive). The NADPH fluorescence slope in experiment [5] is -1.7e-05 (inactive). Further, in experiment [6], the slope is 0.00325 (inactive).
Take `CCOC(=O)c1c(C)oc2c1c(C(c1ccncc1)N1CCOCC1)c(O)c1ccccc12` (centres undefined): the cell count in experiment [1] amounted to 827. The inhibition was -7.9% (inactive) in experiment [1], -21.1% (inactive) in experiment [3], -6.32% (inactive) in experiment [7] and -31.2% (inactive) in experiment [8]. For the same compound, the inhibition of aggregation in experiment [2] was -6.4% (inactive). Besides, the nuclei count in experiment [2] worked out at 101%; in experiment [3] it was 107%. Moreover, the fluorescence slope in experiment [4] is -0.594 (inactive). In addition, the NADPH fluorescence slope in experiment [5] is 2.5e-05 (inactive). For the same compound, in experiment [6], the slope is 0.00459 (inactive).

Broadly, the inhibition is the change of the read-out against control, counted positive when it falls.
